Sampled rows, rich in hits. Any-hit rate of the full collection: about 2.2%.
SUMO Mot1 rescue = yeast Mot1-301 growth rescue at high temperature, primary screen, SUMOylation pathway inhibitor project, S. cerevisiae, ATP luminescence, 38.5C. S. cerevisiae Mot1-301 growth rescue; percent above DMSO median, 100 means doubled. growth rescue, % at 18.8 µM. 1% of 320,000 active;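 active = every valid replicate shows activation above 250% relative to neutral control wells; inactive = the rest, any valid replicate at or below 250%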;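 note: OY570 slx delta 5 strain wells were the positive control but not used for scaling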
PvdQ acylase = P. aeruginosa PvdQ acylase inhibitors, primary screen, biochemical, fluorescence, plate reader and imaging, single point; PvdQ acylase [Pseudomonas aeruginosa LESB58]; purified PvdQ acylase; inhibition, % at 10 µM; 0.063% of 340,000 active; AID 488965, 2010; in the data active = inhibition above about 30%, passing the limit was not always enough;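 note: 0% = vehicle neutral wells and 100% = reference inhibitor wells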
GASC-1 inh = inhibitors of GASC-1 histone demethylase, primary screen, biochemical, fluorescence, DELFIA europium | GST-JMJD2C(1-420) H3K9me3 demethylation | inhibition, % at 2.35 µM | 0.069% of 330,000 active | AID 2099, 2009;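 active = more than half of a compound's replicate wells show inhibition beyond 50%, single wells judged on their own value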;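 note: signal counts dimethyl H3K9 product captured on neutravidin plate; 0% = median of DMSO wells and 100% = 0.3 times that DMSO median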
Target sequence (Q9H3R0 1-420 limits assumed): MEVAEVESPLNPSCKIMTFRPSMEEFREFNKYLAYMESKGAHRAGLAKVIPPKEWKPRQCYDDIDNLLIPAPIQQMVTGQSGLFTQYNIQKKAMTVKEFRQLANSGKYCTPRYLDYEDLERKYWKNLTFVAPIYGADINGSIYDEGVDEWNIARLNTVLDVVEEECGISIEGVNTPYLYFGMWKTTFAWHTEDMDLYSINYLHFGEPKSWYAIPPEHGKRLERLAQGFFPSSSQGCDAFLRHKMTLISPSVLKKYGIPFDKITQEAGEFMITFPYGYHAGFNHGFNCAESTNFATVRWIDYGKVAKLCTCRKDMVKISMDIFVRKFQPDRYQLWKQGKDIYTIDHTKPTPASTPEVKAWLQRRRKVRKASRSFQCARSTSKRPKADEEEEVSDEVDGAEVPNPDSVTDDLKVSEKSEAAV
PHOSPHO1 block = PubChem AID 1565; inhibition, % at 13.3 µM; 1.1% of 290,000 active; recombinant PHOSPHO1, absorbance phosphatase assay; in the data active = inhibition above about 60%
Target sequence (Q8TCT1 whole entry, looked up): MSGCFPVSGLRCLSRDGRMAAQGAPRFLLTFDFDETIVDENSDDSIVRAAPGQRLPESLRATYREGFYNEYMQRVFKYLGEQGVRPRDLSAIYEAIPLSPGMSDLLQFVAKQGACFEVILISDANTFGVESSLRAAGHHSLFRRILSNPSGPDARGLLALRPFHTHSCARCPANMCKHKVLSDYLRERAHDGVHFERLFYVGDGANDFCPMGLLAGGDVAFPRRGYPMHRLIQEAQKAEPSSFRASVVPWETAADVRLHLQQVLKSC
pCIP destab = p/CIP-EGFP fusion destabilizers, primary screen, fluorescence, F442A cells. Q05BA5. 16 h. decrease of EGFP signal, % at 10 µM. 0.01% of 290,000 active. AID 1984, 2009;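 active = EGFP signal decrease of at least 30% at 10 µM or well 3 SD below plate mean, unless failing retest; inactive = the rest, including hits failing retest or dose response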
HDAC3 inhib = HDAC3 deacetylase inhibitors, primary screen, biochemical, fluorescence, cell-free homogeneous. Histone deacetylase 3 (Homo sapiens), O15379. recombinant HDAC3, fluorogenic peptide/trypsin coupled. inhibition, % at 8.3 µM. 0.15% of 320,000 active. AID 2718, 2010; in the data active = inhibition above about 26%, passing the limit was not always enough
Mot1 SUMO dose = growth restoration of Mot1-301 yeast on galactose, dose response, SUMO pathway inhibitor project, whole organism, S. cerevisiae, ATP luminescence, cherry-picked samples. shares compounds with SUMO Mot1 rescue. S. cerevisiae Mot1-301 galactose growth, 24 h; -100 = growth of slx-deleted rescue strain. growth activity, percent, % at 42 µM. 2,300 tested, under 10 active. AID 493004, 2010;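 active = Signal drops as the depositor expects, and the fitted half-maximal dose is no more than ten times the top valid tested dose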;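 note: more negative values mean stronger growth rescue toward the control strain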
Numbers without * were called inactive; . = not tested or not shown; + = active, no number.

SMILES	SUMO Mot1 rescue	PvdQ acylase	GASC-1 inh	PHOSPHO1 block	pCIP destab	HDAC3 inhib	Mot1 SUMO dose
COc1ccc(CN2CCNC(=O)C2CC(=O)NCc2cn3ccc(C)cc3n2)c(OC)c1 (stereo not drawn)	838.2*	6.6	3.5	31.1	5.4	-3.8	-0.6
CCN1CSC(=S)N(Cc2ccc(OC)cc2)C1	+	9.6	-5.7	34.2	7.7	.	-0.5
COc1ccc(NC2CC(=O)N(C(C)C)C2=O)cc1 (stereo not drawn)	506.6*	-8.7	-2.4	-0.5	-18.5	5.1	-0.4
COc1ccc(-c2cc3cc4c(cc3cn2)OCO4)cc1	210.2	-0.9	29.2	.	.	-2.7	.
CCCCn1c(SCC(=O)Nc2cc(C)on2)nnc1-c1ccco1	527.0*	-13.6	-3.9	-19.9	-15.5	-0.5	0.5
Cc1cc(NC(=O)/C=C/c2ccco2)ccc1NC(=O)c1ccccc1	431.6*	-10.1	1.8	28.8	-17.0	13.1	0.0
O=C(O)c1ccc(COc2c(F)c(F)cc(F)c2F)cc1	+	-3.1	22.6	-3.2	-14.1	1.6	0.3
CCCCN(C(=O)C1CCCC1)c1c(N)n(Cc2ccccc2)c(=O)[nH]c1=O	4.1	0.0	0.9	.	.	-0.3	.
O=C(Nc1ccc(Cl)cc1)OCc1cncs1	-2.1	-12.4	0.5	-9.1	-38.8	3.5	.
CC(=O)Nc1ccc(NC(=O)C(C)OC(=O)CNS(=O)(=O)/C=C/c2ccc(C)cc2)cc1 (stereo not drawn)	62.2	4.2	-4.6	.	.	1.0	.
N#Cc1cc2c(nc1SC1CCCCC1O)CCCC2 (stereo not drawn)	485.3*	-12.6	13.6	-76.1	4.1	10.7	1.4
CCc1noc(C)c1C(=O)N(CCC(C)C)c1c(N)n(Cc2ccccc2)c(=O)[nH]c1=O	-19.1	-3.3	-1.3	.	.	2.2	.
O=C1C2C3c4ccccc4C(c4ccccc43)C2C(=O)N1Cc1ccco1 (stereo not drawn)	-7.8	-23.8	-7.1	9.6	4.7	5.1	.
Cc1ccc(NC2CCCN(C(=O)c3ccoc3C)C2)cc1C (stereo not drawn)	-7.0	-2.0	9.4	21.8	-14.8	-2.0	.
CCc1ccc(CNC(=O)C2Cc3cc(S(=O)(=O)N4CCCC4)ccc3N2C(C)=O)cc1 (stereo not drawn)	-6.9	10.7	2.6	27.6	0.7	6.9	.
Cc1ccc(S(=O)(=O)NN2C(=O)c3ccccc3NC2c2ccccc2F)cc1 (stereo not drawn)	428.8*	-3.8	8.0	32.5	0.3	-3.7	0.5
Cc1nc2sc(C(c3ccccc3)N3CCC(O)CC3)c(O)n2n1 (stereo not drawn)	+	-8.8	-14.7	-0.4	3.7	-7.8	0.8
O=C(COC(=O)CNC(=O)c1ccc(Cl)cc1)Nc1ncc(C(F)(F)F)cc1Cl	595.7*	-7.0	-3.1	-4.6	-3.1	-4.8	-0.2
C=CCSC1=C(C#N)C(c2ccc(C(C)C)cc2)CC(=O)N1 (stereo not drawn)	404.5*	-11.9	6.3	12.6	1.8	-1.1	0.8
O=C(Nc1nccs1)c1ccc(S(=O)(=O)c2ccccc2)cc1	694.9*	0.9	-11.9	-31.3	-6.9	2.6	0.2
CC(=O)Cc1nsc(Nc2cccc(C)c2)n1	901.4*	7.9	10.1	24.5	9.2	3.4	-0.1
O=C(C1CCN(S(=O)(=O)N2CCC3(CC2)OCCO3)CC1)N1CCC(Cc2ccccc2)CC1	398.5*	-6.1	7.4	56.2	-7.4	-5.2	0.5
CCN(CC)CCCn1c(=S)[nH]c2ccc(Cl)cc2c1=O	631.3*	-16.7	-12.2	-6.1	-6.4	3.4	0.0
Cc1ccccc1NC(=O)c1ccccc1NC(=O)c1ccco1	401.7*	15.7	-0.8	1.3	-2.5	-0.9	0.5
CC1Sc2ccc(S(=O)(=O)CCC(=O)Nc3ccccn3)cc2NC1=O (stereo not drawn)	311.0	-9.4	-0.8	14.4	-30.5	-0.2	.
SMILES	SUMO Mot1 rescue	PvdQ acylase	GASC-1 inh	PHOSPHO1 block	pCIP destab	HDAC3 inhib	Mot1 SUMO dose
CCOC(=O)c1[nH]c2ccccc2c1NC(=O)c1ccc(S(=O)(=O)N(C)C)cc1	-7.0	-6.2	5.6	-3.7	-7.4	-3.3	.
CC(NC(=O)C12CC3CC(CC(O)(C3)C1)C2)c1ccccc1 (stereo not drawn)	409.2*	-5.0	-15.0	18.7	14.3	8.0	-1.0
CCN1CCS/C1=C\C=C\C1=[N+](CC)CCS1	.	-3.4	-15.5	-7.9	-2.2	.	.
Fc1ccc(CNc2ccccn2)cc1	-3.6	-10.5	5.5	34.0	0.1	-0.9	.
O/N=C(\CN1CCCCC1)c1ccccc1	-14.3	-8.5	1.2	18.4	-5.6	-7.4	.
CCc1nnc2n1N=C(c1ccc(Cl)cc1)CS2	394.3*	-2.9	-11.0	14.1	-4.1	1.5	-0.1
COc1ccccc1N1C(=O)c2ccccc2NC1C(OC)OC (stereo not drawn)	+	1.5	-10.1	2.9	5.7	-8.3	0.4
CN(c1ccc(OCC(=O)N2CCN(c3ccc(F)cc3)CC2)cc1)S(=O)(=O)c1cccs1	15.9	-1.8	-4.2	3.5	12.8	-2.5	.
CN(C)C(=O)c1c2c(nc3ccccc13)CCCC2	+	-17.8	-1.7	32.8	-22.9	0.0	0.0
CCc1ccc(N2C(=O)CC(N3CCC(C(=O)OC)CC3)C2=O)cc1 (stereo not drawn)	490.7*	0.0	17.0	-10.7	-10.3	7.6	-0.6
CCOC(=O)c1c(NC(C)=O)sc2c1CCN(Cc1ccccc1)C2	12.0	-13.6	7.5	20.2	-1.4	-6.5	.
Cc1cccc(Cn2c(C(=O)OC(C)C)cc3c2ccn3C)c1	+	-11.0	-34.1	3.9	-11.6	-7.0	0.8
COC(=O)c1ccccc1NC(=O)CSc1nnnn1CC(=O)O	616.1*	-6.9	10.4	31.9	-5.3	-2.3	0.0
Cc1ccccc1OCC(=O)Nc1ccccc1NC(=O)c1ccco1	-19.6	-2.8	-0.6	14.6	6.9	0.4	.
O=C(Nc1cc(F)ccc1F)C1CCCO1 (stereo not drawn)	+	-8.9	-3.5	0.2	-4.9	3.4	0.0
CC(C)OC(=O)c1cc(NC(=O)c2nn(C)cc2Br)cc(C(=O)OC(C)C)c1	-12.9	8.9	-24.4	3.4	-21.8	-3.1	.
O=C(Nc1cccc(Cl)c1)OCc1cncs1	+	-10.6	-10.9	18.1	1.1	-4.0	-0.1
CSc1nc(-c2ccccc2)nc(NC(C)=O)c1C(C)=O	37.8	-8.7	4.9	-1.7	0.4	-1.9	.

Assay outcomes: PubChem BioAssay, several laboratories
